Each structure is given as a SMILES string.

This test addresses AMP-activated protein kinase, AMPK (Homo sapiens) (UniProt P54646+O43741+P54619+Q9UGJ0+Q9Y478+Q13131+Q9UGI9). Nature of the test: AMP-dependent Kinase enzyme assay. An in vitro enzyme assay that detects ADP turnover that is directly proportional to AMPK activity. This uses naive AMPK that is activated during the assay with MK-8722. It counts as functional. Further details: scale not given: direction of the effect not stated beside the values. To be noted: 30 µM.
Regarding `CN(CCO)Cc1nnc(C2CCN(C(=O)c3cccnc3)CC2)n1C`, the Percent Effect is -6.42%.
As to `CN(C)C(=O)NC1COC2(CCN(C(=O)Nc3ccccc3)CC2)C1` (centres undefined), the Percent Effect was 1.41%.
Consider `Cc1cc(C)c(CNC(=O)NCC(O)COc2ccccc2)c(=O)[nH]1` (centres undefined), for which the Percent Effect was 4.9%.
Regarding `CCc1cnc2c(c1NCc1ccncc1)c(=O)n(C)c(=O)n2C`, the Percent Effect is -0.992%.
With `c1cc(C2CCCN2Cc2nnnn2C2CC2)cs1` (centres undefined), the Percent Effect was -9.7%.
Consider `O=C(CC1CC1)N1CCn2cc(Cn3cncn3)nc2C1`, for which the Percent Effect turned out to be 4.72%.
As to `CN1CCN(Cc2cn3c(n2)CN(C(=O)N2CCOCC2)CC3)CC1`, the Percent Effect amounted to 1.33%.
Take `CC(C)c1nc(C(=O)N2CCCC(n3cncn3)C2)c[nH]1` (centres undefined): the Percent Effect was 3.03%.
Consider `CC(C)Cc1cc(C(=O)NCc2nnc[nH]2)[nH]n1`, for which the Percent Effect turned out to be 11.2%.
Take `Cn1c(C(F)(F)F)nn(CCNC(=O)CSCc2ccccc2)c1=O`: the Percent Effect came to 2.99%.
The result for `O=C(NCCn1ccc(-c2ccncc2)n1)c1ccncc1` reads -0.372%.
Turning to `CCn1cc(N)c(C(=O)NCc2cnn(C)c2)n1`, the Percent Effect came out at 2.98%.
Regarding `COc1c(CNCc2ccnc(N3CCCC3)c2)c(C)nn1C`, the Percent Effect was -1.28%.
`COCCn1cc(C(=O)N2CCCC2c2cc(C)no2)ccc1=O` (centres undefined): the Percent Effect was determined as 1.75%.
Consider `CC(C)C(=O)NCCCn1ncc2c(Cl)cccc21`, for which the Percent Effect came to 1.13%.
`Cc1c[nH]c(CN(C)C(=O)c2cccc(CCC(C)(C)O)c2)n1`: the Percent Effect is -4.37%.
For `CC(O)CC(C)(C)CNC(=O)NCc1cccc(-n2ccnc2)c1` (centres undefined), the Percent Effect is -1.99%.
`CN(C)C(C)(C)CNC(=O)C(C)(C)c1ccccc1F`: the Percent Effect is -4.87%.
Under `Cc1cnn(CC2CCCN2C(=O)c2cc3ccccc3[nH]2)c1` (centres undefined) stands -0.229%.
Under `Cc1ccc(C(=O)N2CCN(S(C)(=O)=O)CC2)cc1N1CCNC1=O` stands 3.73%; under `CC(=O)c1ccccc1C(=O)NCC1(CO)CC1`, -5.63%.
`Cn1nc(CNC(=O)C2COc3ccccc3O2)cc1C1CC1` (centres undefined): the Percent Effect was 21.3%.
For the compound `CN(CCCc1cnn(C)c1)C(=O)C1CCOC1` (centres undefined), the Percent Effect amounted to 3.21%.
As to `CC(NC(=O)NCC1(c2ccccc2)CCC1)c1nncn1C` (centres undefined), the Percent Effect was -7.01%.
In the case of `CN(C)Cc1cc(=O)n2c(n1)CN(C(=O)Cc1ccsc1)CCC2`, the Percent Effect was determined as 0.0483%.
Regarding `COCCCNC(=O)CN(C)C(=O)c1cc(C)sc1C`, the Percent Effect turned out to be 0.833%.
In the case of `Cn1c(CN2CCCC2)nnc1C1CCCN(C(=O)C2CCOCC2)C1` (centres undefined), the Percent Effect is -5.63%.
Under `COc1ccc(NC(C)=O)c(N2CCN(C(C)=O)CC2)n1` stands -14.1%.
As to `CC(=O)NCCc1cc(N2CCN(C(C)=O)CC2)nc(C2CC2)n1`, the Percent Effect is 10.3%.
Under `NC(=O)CC1CCN(C(=O)CCOc2ccc(Cl)cc2)CC1` stands 2.65%; under `CCn1ccnc1CN1CCCC(CO)(Cc2cccc(Cl)c2)C1` (centres undefined), -2.31%; under `COc1cccc(C(=O)NS(=O)(=O)c2cccc(C#N)c2)c1OC`, -6.64%.
With `Cc1csc(N2CCN(CCc3ccccn3)CC2C)n1` (centres undefined), the Percent Effect is -7.28%.
On to `Cn1nnc2c1CCN(Cc1ccccc1)C2COCC1CC1` (centres undefined), for which the Percent Effect was -10.3%.
`c1ccc(-c2noc3c2CN(CC2CC2)CC3)cc1`: the Percent Effect was -7.86%.
In the case of `CC(C)(C)c1n[nH]c(C2CN(C(=O)c3csnn3)CCO2)n1` (centres undefined), the Percent Effect was -1.35%.
On to `O=C(NC[C@H]1OC[C@@H]2CCN(Cc3ccco3)C[C@@H]21)c1ccsc1`, for which the Percent Effect is -0.185%.
In the case of `CS(=O)(=O)NC[C@]12COC[C@H]1CN(C(=O)c1ccoc1)C2`, the Percent Effect worked out at 7.55%.
As to `Cc1nn(C)c(N(C)C)c1CNCc1ccccc1CN(C)C`, the Percent Effect was -13.2%.
